What was measured:
Experiment in all cases: DAPPL (digital affinity profiling via proximity ligation, sequencing); 10 mM Tris-HCl pH 7.5, 50 mM NaCl, 1 mM DTT, 4% glycerol, room temperature, 30 min; GST-TFs on glutathione beads, 16-mer random dsDNA library, 0.1% formaldehyde crosslink after washing; high values mean tight binding
Conditions in all cases: protein: recombinant; tags: N-terminal GST; dsDNA, one strand shown
ETV5 = ETV5 (Homo sapiens, UniProt P41161 1-510)
Procedure, shortened: (§1)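 Binding signal is given per hexamer as its read frequency for a factor divided by its frequency in the tag-only sample. GST-fused human transcription factors were expressed in yeast, captured on glutathione beads, barcoded with DNA and pooled with that sample, then incubated with 200 nmole of a 16-mer random double-stranded DNA library in Tris/NaCl/DTT/glycerol buffer for 30 min at room temperature. The pools were then washed, crosslinked, proximity-ligated, amplified by PCR and sequenced on an Illumina NextSeq500.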

SPIC = molecular target: T1, SPIC (Homo sapiens, UniProt Q8N5J4 1-248)
T1 sequence: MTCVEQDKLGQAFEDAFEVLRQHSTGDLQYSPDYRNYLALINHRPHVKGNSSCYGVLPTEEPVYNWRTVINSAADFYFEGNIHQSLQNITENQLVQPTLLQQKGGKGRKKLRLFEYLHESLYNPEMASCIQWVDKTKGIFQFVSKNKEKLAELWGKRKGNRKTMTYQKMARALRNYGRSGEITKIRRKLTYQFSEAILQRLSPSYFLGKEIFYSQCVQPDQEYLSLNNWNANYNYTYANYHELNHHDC
Procedure, shortened: as §1

ELF4 = ELF4 (Homo sapiens, UniProt Q99607 1-663)
Chain of ELF4 (Q99607 whole entry): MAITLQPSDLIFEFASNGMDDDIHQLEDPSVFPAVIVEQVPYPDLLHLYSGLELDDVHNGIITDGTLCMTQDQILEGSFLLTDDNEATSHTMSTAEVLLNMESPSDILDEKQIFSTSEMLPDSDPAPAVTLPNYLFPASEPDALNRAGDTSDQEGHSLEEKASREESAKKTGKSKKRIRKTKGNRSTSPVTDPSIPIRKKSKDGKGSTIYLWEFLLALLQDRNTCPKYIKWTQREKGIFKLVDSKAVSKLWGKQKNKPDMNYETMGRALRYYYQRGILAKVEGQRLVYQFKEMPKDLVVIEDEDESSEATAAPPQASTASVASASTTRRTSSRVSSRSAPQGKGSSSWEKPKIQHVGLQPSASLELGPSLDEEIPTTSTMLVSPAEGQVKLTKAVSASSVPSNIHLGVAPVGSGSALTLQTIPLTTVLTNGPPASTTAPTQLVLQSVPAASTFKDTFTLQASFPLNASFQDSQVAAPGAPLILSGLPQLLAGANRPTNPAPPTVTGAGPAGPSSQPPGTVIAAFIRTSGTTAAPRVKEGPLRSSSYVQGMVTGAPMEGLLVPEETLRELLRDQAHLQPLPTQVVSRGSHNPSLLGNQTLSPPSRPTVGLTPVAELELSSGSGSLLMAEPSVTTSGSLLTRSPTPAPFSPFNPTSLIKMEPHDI
Procedure, shortened: as §1

ETV1 = ETV1 (Homo sapiens, UniProt P50549 1-477)
Chain of ETV1 (P50549 whole entry): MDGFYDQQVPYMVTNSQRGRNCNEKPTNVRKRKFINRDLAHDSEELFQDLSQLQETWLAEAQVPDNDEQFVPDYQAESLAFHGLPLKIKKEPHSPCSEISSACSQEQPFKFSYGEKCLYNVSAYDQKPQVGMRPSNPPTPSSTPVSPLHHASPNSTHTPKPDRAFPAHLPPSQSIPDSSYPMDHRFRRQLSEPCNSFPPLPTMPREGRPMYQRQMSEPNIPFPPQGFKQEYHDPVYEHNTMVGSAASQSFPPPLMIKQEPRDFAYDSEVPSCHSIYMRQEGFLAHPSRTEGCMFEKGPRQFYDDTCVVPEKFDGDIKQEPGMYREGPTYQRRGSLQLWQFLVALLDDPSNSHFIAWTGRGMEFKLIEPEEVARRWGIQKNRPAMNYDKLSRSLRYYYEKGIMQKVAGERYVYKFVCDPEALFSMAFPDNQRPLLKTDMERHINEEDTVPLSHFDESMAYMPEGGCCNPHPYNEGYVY
Procedure, shortened: as §1

ERF = molecular target: T2, ERF (Homo sapiens, UniProt P50548 1-548)
T2 sequence: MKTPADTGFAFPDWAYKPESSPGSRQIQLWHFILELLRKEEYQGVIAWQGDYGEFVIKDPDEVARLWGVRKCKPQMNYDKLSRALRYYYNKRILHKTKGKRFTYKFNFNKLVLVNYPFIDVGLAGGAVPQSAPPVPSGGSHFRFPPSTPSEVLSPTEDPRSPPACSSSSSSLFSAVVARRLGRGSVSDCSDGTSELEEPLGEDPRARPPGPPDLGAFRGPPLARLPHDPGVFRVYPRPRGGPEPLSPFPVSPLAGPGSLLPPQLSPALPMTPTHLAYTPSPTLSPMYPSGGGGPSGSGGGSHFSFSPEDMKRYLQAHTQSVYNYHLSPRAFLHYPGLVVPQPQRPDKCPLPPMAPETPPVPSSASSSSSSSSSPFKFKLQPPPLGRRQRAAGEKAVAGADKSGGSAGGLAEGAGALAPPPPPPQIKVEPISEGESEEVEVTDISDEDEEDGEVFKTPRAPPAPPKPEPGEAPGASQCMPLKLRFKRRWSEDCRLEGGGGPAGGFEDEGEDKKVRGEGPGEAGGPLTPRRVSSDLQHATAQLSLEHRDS
Procedure, shortened: as §1

ETV3L = molecular target: T3, ETV3L (Homo sapiens, UniProt Q6ZN32 1-361)
T3 sequence: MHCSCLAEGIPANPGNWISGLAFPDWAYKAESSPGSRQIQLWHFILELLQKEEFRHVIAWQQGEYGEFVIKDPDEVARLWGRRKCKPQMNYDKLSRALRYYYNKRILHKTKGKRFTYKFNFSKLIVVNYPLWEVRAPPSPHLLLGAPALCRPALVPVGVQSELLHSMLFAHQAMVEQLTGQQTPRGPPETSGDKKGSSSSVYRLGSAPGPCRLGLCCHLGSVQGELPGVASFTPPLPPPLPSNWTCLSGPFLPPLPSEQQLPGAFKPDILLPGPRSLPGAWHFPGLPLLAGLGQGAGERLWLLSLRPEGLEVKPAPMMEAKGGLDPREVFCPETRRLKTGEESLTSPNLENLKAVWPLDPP
Procedure, shortened: as §1

ETS2 = molecular target: T4, ETS2 (Homo sapiens, UniProt P15036 1-469)
T4 sequence: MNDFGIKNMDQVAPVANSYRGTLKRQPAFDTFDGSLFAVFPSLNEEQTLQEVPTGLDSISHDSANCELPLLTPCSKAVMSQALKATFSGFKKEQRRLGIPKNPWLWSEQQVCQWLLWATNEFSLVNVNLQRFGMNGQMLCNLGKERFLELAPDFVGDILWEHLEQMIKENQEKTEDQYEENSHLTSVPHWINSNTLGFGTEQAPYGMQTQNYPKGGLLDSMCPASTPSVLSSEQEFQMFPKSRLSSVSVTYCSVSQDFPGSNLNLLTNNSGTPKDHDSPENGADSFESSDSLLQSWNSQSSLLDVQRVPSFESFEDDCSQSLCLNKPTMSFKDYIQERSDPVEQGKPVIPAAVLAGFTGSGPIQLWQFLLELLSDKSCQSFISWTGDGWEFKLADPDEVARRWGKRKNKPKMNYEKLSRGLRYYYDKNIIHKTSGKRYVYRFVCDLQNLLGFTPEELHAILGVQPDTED
Procedure, shortened: as §1

ELF5 = molecular target: T5, ELF5 (Homo sapiens, UniProt Q9UKW6-2 1-255)
T5 sequence: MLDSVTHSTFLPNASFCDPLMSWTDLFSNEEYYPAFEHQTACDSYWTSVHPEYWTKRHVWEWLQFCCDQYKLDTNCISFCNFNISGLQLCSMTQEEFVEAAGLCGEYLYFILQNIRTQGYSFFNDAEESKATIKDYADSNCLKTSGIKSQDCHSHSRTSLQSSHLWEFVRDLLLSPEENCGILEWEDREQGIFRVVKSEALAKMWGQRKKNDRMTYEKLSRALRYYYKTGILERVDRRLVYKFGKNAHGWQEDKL
Procedure, shortened: as §1

ETV3 = molecular target: T6, ETV3 (Homo sapiens, UniProt P41162-2 1-143)
T6 sequence: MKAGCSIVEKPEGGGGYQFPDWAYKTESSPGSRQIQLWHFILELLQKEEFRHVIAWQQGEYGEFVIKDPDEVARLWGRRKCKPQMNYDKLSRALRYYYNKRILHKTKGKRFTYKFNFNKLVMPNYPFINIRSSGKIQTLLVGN
Procedure, shortened: as §1

ETV6 = ETV6 (Homo sapiens, UniProt P41212 1-452)
Chain of ETV6 (P41212 whole entry): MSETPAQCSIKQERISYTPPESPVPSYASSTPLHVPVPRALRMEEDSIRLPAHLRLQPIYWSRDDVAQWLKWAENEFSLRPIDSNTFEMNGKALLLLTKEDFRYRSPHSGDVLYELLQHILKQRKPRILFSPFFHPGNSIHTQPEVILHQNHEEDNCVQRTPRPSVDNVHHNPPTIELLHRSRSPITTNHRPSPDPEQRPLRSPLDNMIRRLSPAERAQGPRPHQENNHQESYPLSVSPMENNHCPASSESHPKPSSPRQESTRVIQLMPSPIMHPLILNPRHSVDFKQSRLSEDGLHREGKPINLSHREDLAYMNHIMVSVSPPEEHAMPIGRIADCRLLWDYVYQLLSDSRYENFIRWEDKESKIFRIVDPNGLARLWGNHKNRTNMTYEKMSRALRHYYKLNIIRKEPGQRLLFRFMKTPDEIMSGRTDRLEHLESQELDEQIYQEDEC
Procedure, shortened: as §1

Chain of ETV5 (P41161 whole entry, the tested form may be a part): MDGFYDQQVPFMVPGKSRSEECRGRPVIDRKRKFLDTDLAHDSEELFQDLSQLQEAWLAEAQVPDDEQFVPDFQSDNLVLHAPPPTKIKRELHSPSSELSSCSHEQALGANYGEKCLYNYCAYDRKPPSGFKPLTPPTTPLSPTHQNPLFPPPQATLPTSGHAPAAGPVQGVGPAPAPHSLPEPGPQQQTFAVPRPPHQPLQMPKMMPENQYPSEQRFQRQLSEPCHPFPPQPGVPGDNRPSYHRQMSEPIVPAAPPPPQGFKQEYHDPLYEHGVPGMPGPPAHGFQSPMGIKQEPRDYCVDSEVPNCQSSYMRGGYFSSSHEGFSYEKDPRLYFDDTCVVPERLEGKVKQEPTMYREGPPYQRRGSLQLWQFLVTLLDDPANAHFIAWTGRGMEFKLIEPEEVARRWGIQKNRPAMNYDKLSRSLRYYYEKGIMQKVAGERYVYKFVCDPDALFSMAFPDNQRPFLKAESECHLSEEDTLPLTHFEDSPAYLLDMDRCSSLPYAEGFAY

GGAAGA
binding signal (ETV5): 1.22 fold enrichment (6-mer frequency, TF over GST control) | binding signal (SPIC): 1.08 fold enrichment (6-mer frequency, TF over GST control) | binding signal (ELF4): 1.06 fold enrichment (6-mer frequency, TF over GST control) | binding signal (ETV1): 1.2 fold enrichment (6-mer frequency, TF over GST control) | binding signal (ERF): 1.03 fold enrichment (6-mer frequency, TF over GST control) | binding signal (ETV3L): 1.14 fold enrichment (6-mer frequency, TF over GST control) | binding signal (ETS2): 1.18 fold enrichment (6-mer frequency, TF over GST control) | binding signal (ELF5): 1.58 fold enrichment (6-mer frequency, TF over GST control) | binding signal (ETV3): 1.24 fold enrichment (6-mer frequency, TF over GST control) | binding signal (ETV6): 1.26 fold enrichment (6-mer frequency, TF over GST control)
